Out of some 120,000 compounds screened, about 370 (0.31%) were called active. Another 4% or so got no clear call; they are omitted. Calls follow the shape of the full dose curve. Only a selection was taken, and actives are over-represented in it overall.
% is scaled to controls: 0 for no effect and ±100 for the full control effect; potency is read from the fitted curve at half-maximal effect.

The assay in a line: Primary qHTS Assay for Foot and Mouth Disease Virus Antivirals against NCGC Sytravon and CBC Compound Libraries: Renilla Luciferase Signal. Also: nearly all actives have a fitted effect of over 55% in size. The note with it: FMDV replicon cells; series mostly up to 57.5 µM; activity change, negative = inhibition: at the top concentration.
`O=C(NCc1ccc2c(c1)CCN2C(=O)c1ccccc1)c1ccccc1`: the “activity change, negative = inhibition” value was -17.4% (inactive).

In the case of `O=C(CCc1ncc(-c2ccc(F)cc2)o1)NCC(c1ccccc1)N1CCCC1` (centres undefined), the “activity change, negative = inhibition” value was -17.8% (inactive).

Consider `O=C(CSc1ccc2c(c1)OCCCO2)NC(c1ccccc1)c1cccs1` (centres undefined), for which the “activity change, negative = inhibition” value was 20.5% (inactive).

Take `CCOC(=O)c1ccccc1NC(=O)COC(=O)c1ccc2c(c1)NC(=O)C(C)S2` (centres undefined): the “activity change, negative = inhibition” value is -6.77% (inactive).

For the molecule `Oc1c(Cl)cc(Cl)c(Cl)c1Cc1c(O)c(Cl)cc(Cl)c1Cl`, the Potency was 10 µM (active).

`CCCCCCCCc1ccc(-c2ccc(CC)cc2)nc1`: the activity change, negative = inhibition was -6.84% [at 1.06 µM] (inactive).

`COc1ccc(C(=O)/C(=C/c2ccncc2)c2nc3ccccc3o2)cc1OC`: the Potency was 15.8 µM (active).

Take `O=C1c2ccccc2NC(c2cnc3ccccc3n2)N1c1ccc(F)cc1` (centres undefined): the “activity change, negative = inhibition” value was 2.44% (inactive).

In the case of `Cc1nn(Cc2ccc(F)cc2)c(C)c1NC(=O)c1noc2c1CCc1ccccc1-2`, the “activity change, negative = inhibition” value is -10.8% (inactive).

For the molecule `CN(C(N)=NC(=O)/C=C/c1ccccc1)C(C#Cc1ccccc1)Cc1ccccc1` (centres undefined), the “activity change, negative = inhibition” value was 38% (inactive).

Regarding `Cc1[nH]n(-c2nc(-c3ccccc3)cs2)c(=O)c1CC(=O)Nc1cccc(Cl)c1`, the “activity change, negative = inhibition” value is -4.92% (inactive).

For the molecule `CCNc1c(NS(=O)(=O)c2ccc3c(c2)oc(=O)n3C)c(=O)oc2ccccc12`, the “activity change, negative = inhibition” value was 0.612% (inactive).

On to `O=C(CC(=O)c1ccc(F)cc1)c1ccc(F)cc1`, for which the “activity change, negative = inhibition” value was 23.4% (inactive).

As for `COc1ccc(-c2c(C)oc3cc(OC)ccc3c2=O)cc1`, the “activity change, negative = inhibition” value was 13.8% (inactive).

For the molecule `COc1ccc(OC)c(C2c3c(n[nH]c3C)Nc3[nH]c(=O)[nH]c(=O)c32)c1` (centres undefined), the “activity change, negative = inhibition” value was 11.2% (inactive).

`COC(=O)c1[nH]c2ccc(F)cc2c1NC(=O)CCN1CCC(C)CC1`: the “activity change, negative = inhibition” value was -9.84% (inactive).

As to `COc1ccc(CNC(=O)NCc2noc3ccc(C)cc23)cc1`, the “activity change, negative = inhibition” value was 0% (inactive).

In the case of `Cc1cccc(CN2CCN(Cc3cc(=O)oc4c(C)c(O)ccc34)CC2)c1`, the Potency is 20 µM (active).

For `Fc1ccc(Oc2ccc(CNc3ncccn3)cn2)cc1`, the “activity change, negative = inhibition” value is 7.32% (inactive).

For `O=C(Cc1ccccc1Cl)N1CCN(c2ncnc3nc[nH]c23)CC1`, the “activity change, negative = inhibition” value is -1.31% (inactive).

For `Cc1ccccc1NS(=O)(=O)c1ccc(C(=O)N(C)CC(=O)Nc2cccc3ccccc23)cc1`, the “activity change, negative = inhibition” value was -9.38% (inactive).

For `CCOc1ccc(NC(C)=O)cc1S(=O)(=O)Nc1ccccc1-c1nnc2n1CCCCC2`, the “activity change, negative = inhibition” value is -1.33% (inactive).

As to `CC(=O)Nc1ccc2oc(-c3cncc(Br)c3)nc2c1`, the “activity change, negative = inhibition” value is 19.3% (inactive).

On to `COc1ccc(OC)c(CNC(=O)c2scnc2C)c1`, for which the “activity change, negative = inhibition” value was -15.6% (inactive).

For `O=C(OC1CCCCC1=O)c1ccc(Cl)c(Cl)c1` (centres undefined), the “activity change, negative = inhibition” value is 2.63% (inactive).

Regarding `O=C(Nc1cccc(-c2nc3cc(Cl)ccc3o2)c1)c1ccccc1`, the “activity change, negative = inhibition” value is -1.17% (inactive).

`CC1CC1C(=O)Nc1ccc2c(c1)CCC2` (centres undefined): the “activity change, negative = inhibition” value is 9.89% (inactive).

On to `COc1ccc(OC)c(C(O)c2nc3ccccc3n2C)c1` (centres undefined), for which the “activity change, negative = inhibition” value was 77.3% (inactive).

`COC1CC(OC2CCC3(C=O)[C@H]4CCC5(C)C(C6=CC(=O)OC6)CCC5(O)[C@@H]4CCC3(O)C2)OC(C)C1O` (some centres undefined): the Potency was 0.398 µM (active).

In the case of `CC(Sc1ccc2c(c1)OCCCO2)C(=O)O` (centres undefined), the “activity change, negative = inhibition” value is -2.29% (inactive).

Consider `O=C(CCC(=O)c1ccc(Cl)cc1)OCc1ccc(Cl)cc1Cl`, for which the “activity change, negative = inhibition” value is -8.65% (inactive).

As for `CC(=O)Oc1ccc2c(C)c(-c3ccccc3)c(=O)oc2c1`, the “activity change, negative = inhibition” value is 6.01% (inactive).

As to `COc1ccc(C)cc1NC(=O)c1ccc2c(c1)NC(=O)CS2`, the “activity change, negative = inhibition” value was -2.97% (inactive).

Take `CC(C)COc1ccc(/C=C(\C#N)C(=O)Nc2ccccc2C(=O)O)cc1`: the “activity change, negative = inhibition” value was 112% (inactive).

Take `CC(NCc1cccs1)C12CC3CC(CC(C3)C1)C2` (centres undefined): the “activity change, negative = inhibition” value is 1.23% (inactive).

On to `CCN(CC)CCCNC(=O)C(=O)Nc1cccc2[nH]ccc12`, for which the “activity change, negative = inhibition” value was -2.93% (inactive).

With `COC(=O)Cc1csc(NC(=O)Cc2c(C)c3ccc(OC)cc3oc2=O)n1`, the “activity change, negative = inhibition” value was 22.2% (inactive).

Turning to `COc1ccc(/C=C/c2nc3ccccc3o2)cc1OCC(C)C`, the “activity change, negative = inhibition” value was 2.64% (inactive).

As to `Cc1ccc(S(C)(=O)=O)cc1NCc1ccccc1F`, the “activity change, negative = inhibition” value is 24.3% (inactive).

Regarding `Cc1ccc(CCC(=O)Nc2ccc(C)c(C)c2)s1`, the “activity change, negative = inhibition” value was -6.77% (inactive).

Consider `Cc1noc(C)c1S(=O)(=O)N(C)CC(=O)Nc1ccc(C(C)(C)C)cc1`, for which the “activity change, negative = inhibition” value was -15.4% (inactive).

With `CC1CCc2sc(N)c(C#N)c2C1` (centres undefined), the “activity change, negative = inhibition” value was 6.46% (inactive).

Regarding `COc1ccc(CNc2oc(-c3ccc(C)cc3)nc2C#N)cc1`, the “activity change, negative = inhibition” value was 0% (inactive).

Regarding `CCCC(=O)Nc1nc2ccc(CCC(=O)NCc3cc(Br)ccc3OC)cc2s1`, the “activity change, negative = inhibition” value was 106% (inactive).

On to `CCN(C(=O)Cn1c(CN2CCOCC2)nc2ccccc21)c1ccccc1`, for which the “activity change, negative = inhibition” value is -15% (inactive).

In the case of `O=C(NCCc1ccc(F)cc1)c1[nH]c2ccccc2c1Cl`, the “activity change, negative = inhibition” value is 8.36% (inactive).

In the case of `O=C(Nc1ccccc1)C1=C(Nc2ccc(F)cc2F)c2ccccc2S1(=O)=O`, the “activity change, negative = inhibition” value was 34.2% (inactive).

For `CCC(Sc1nc2ncccc2[nH]1)C(=O)Nc1ccc(C)c(Cl)c1` (centres undefined), the “activity change, negative = inhibition” value is 13.8% (inactive).

As for `Cc1ccc(-c2csc3c2NC(=O)CC3c2ccc(C)cc2)cc1` (centres undefined), the “activity change, negative = inhibition” value was -2.07% (inactive).

For the molecule `Cc1csc(/C(C#N)=C\NC2CC(C)(C)NC(C)(C)C2)n1`, the “activity change, negative = inhibition” value was -1.6% (inactive).

Take `CCC(C)NCCC(c1ccccc1)c1ccc(C)c(C)c1O` (centres undefined): the “activity change, negative = inhibition” value is 17.2% (inactive).

In the case of `Cc1ccc(CNC(=O)c2scnc2C)cn1`, the “activity change, negative = inhibition” value was -3.48% (inactive).

Turning to `COc1ccc(C2CC(=O)Nc3c2c(=O)nc2c(C)cccn32)cc1OC` (centres undefined), the “activity change, negative = inhibition” value is 129% (inactive).

As to `Cc1cccc(NC(=O)c2cccc3ncccc23)c1`, the “activity change, negative = inhibition” value is -4.62% (inactive).

The values are drawn from PubChem BioAssay AID1745857 (National Center for Advancing Translational Sciences (NCATS), 2022).
